Laboratory results: PubChem BioAssay (NCATS)
Records with an inconclusive call do not appear. Entries that show only a call come without a potency. Active and inactive are the calls of the source. Unless noted, the call rests on the fitted dose curve.

Key:
[1] = qHTS for Inhibitors of the Functional Ribonucleoprotein Complex (vRNP) of Lassa (LASV) Arenavirus: LASV Primary Screen - GLuc reporter signal (AID 1347082; calls by dose curve; tested in HEK293 reporter line; further: nearly all actives have a fitted effect of over 60% in size); conditions: LASV minigenome vRNP, Gaussia luciferase reporter; series mostly up to 57.5 µM
[2] = qHTS for Inhibitors of the Functional Ribonucleoprotein Complex (vRNP) of Lassa (LASV) Arenavirus: Viability assay - alamar blue signal for LASV Primary Screen (AID 1347083; calls by dose curve; tested in HEK293 reporter line; further: nearly all actives have a fitted effect of over 80% in size); conditions: cell viability, alamar blue fluorescence (LASV minigenome counter-screen); series mostly up to 57.5 µM
[3] = qHTS for Inhibitors of the Functional Ribonucleoprotein Complex (vRNP) of Lymphocytic Choriomeningitis Arenaviruses (LCMV): Viability assay - alamar blue signal for LCMV Primary Screen (AID 1347085; calls by dose curve; tested in HEK293 reporter line; further: nearly all actives have a fitted effect of over 80% in size); conditions: alamar blue viability counter-screen, LCMV vRNP screen cells; series mostly up to 57.5 µM
[4] = biological target: Nucleoprotein (Lymphocytic choriomeningitis virus (strain Armstrong)) (UniProt P09992); experiment: qHTS for Inhibitors of the Functional Ribonucleoprotein Complex (vRNP) of Lymphocytic Choriomeningitis Arenaviruses (LCMV): LCMV Primary Screen - GLuc reporter signal (AID 1347086); conditions: LCMV minigenome vRNP cell assay, Gaussia luciferase reporter; series mostly up to 57.5 µM; further: nearly all actives have a fitted effect of over 70% in size
Potency means the concentration at half of the fitted maximal effect.

Sequence of Nucleoprotein (Lymphocytic choriomeningitis virus (strain Armstrong)) (P09992 whole entry, looked up): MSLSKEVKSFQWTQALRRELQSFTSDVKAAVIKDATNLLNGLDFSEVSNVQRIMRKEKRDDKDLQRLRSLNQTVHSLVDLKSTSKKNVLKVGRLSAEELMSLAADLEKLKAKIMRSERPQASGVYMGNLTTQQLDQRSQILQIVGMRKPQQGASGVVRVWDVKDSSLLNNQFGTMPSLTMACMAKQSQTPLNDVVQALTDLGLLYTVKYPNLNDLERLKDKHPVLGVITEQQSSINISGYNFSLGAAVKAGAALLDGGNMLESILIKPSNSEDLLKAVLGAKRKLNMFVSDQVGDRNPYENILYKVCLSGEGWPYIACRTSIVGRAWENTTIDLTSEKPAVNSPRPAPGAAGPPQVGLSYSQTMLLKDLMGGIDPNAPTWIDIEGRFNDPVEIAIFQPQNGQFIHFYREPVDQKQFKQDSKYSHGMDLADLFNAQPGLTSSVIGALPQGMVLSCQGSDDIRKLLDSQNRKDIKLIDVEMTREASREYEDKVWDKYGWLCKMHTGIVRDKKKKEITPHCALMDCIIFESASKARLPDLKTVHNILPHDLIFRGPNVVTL

Structure (SMILES)	Potency [1]	Potency [2]	Potency [3]	Potency [4]
Cc1ccc(C)c(OCCCC(C)(C)C(=O)O)c1	inactive	inactive	inactive	inactive
COCCCC/C(=N\OCCN)c1ccc(C(F)(F)F)cc1	inactive	inactive	inactive	inactive
O=P(O)(O)C(O)(Cc1cccnc1)P(=O)(O)O	inactive	inactive	inactive	inactive
O=C1CCC(N2C(=O)c3ccccc3C2=O)C(=O)N1 (stereo not drawn)	inactive	inactive	inactive	inactive
CC(=O)O[C@@]12CO[C@@H]1C[C@H](O)[C@@]1(C)C(=O)[C@H](O)C3=C(C)[C@@H](OC(=O)[C@H](O)[C@@H](NC(=O)OC(C)(C)C)c4ccccc4)C[C@@](O)([C@@H](OC(=O)c4ccccc4)[C@H]21)C3(C)C	inactive	inactive	inactive	–
C[C@@H]1CC(=O)NN=C1c1ccc(NN=C(C#N)C#N)cc1	inactive	inactive	inactive	inactive
Cc1ccccc1C(=O)Nc1ccc(C(=O)N2CCCC(O)c3cc(Cl)ccc32)c(C)c1 (stereo not drawn)	inactive	inactive	inactive	inactive
Cc1ccc(C(=O)c2cc(O)c(O)c([N+](=O)[O-])c2)cc1	inactive	inactive	inactive	inactive
CNCC[C@@H](Oc1ccccc1C)c1ccccc1	inactive	inactive	inactive	inactive
C[C@@H](NCCCc1cccc(C(F)(F)F)c1)c1cccc2ccccc12	inactive	inactive	inactive	inactive
c1cnc2cc3c(cc2n1)C1CNCC3C1	inactive	24300 nM (active)	inactive	inactive
OCCN1C[C@H](O)[C@@H](O)[C@H](O)[C@H]1CO	inactive	inactive	–	–
CCCCc1oc2ccc(NS(C)(=O)=O)cc2c1C(=O)c1ccc(OCCCN(CCCC)CCCC)cc1	inactive	inactive	inactive	–
CN1CCN(C(c2ccccc2)c2ccccc2)CC1	inactive	inactive	inactive	inactive
COc1ccc(OC)c(C(O)CNC(=O)CN)c1 (stereo not drawn)	inactive	inactive	inactive	inactive
CCN(CC)CCCC(C)Nc1ccnc2cc(Cl)ccc12 (stereo not drawn)	inactive	inactive	inactive	–
COc1cc2c(c(OC)c1OC)-c1ccc(OC)c(=O)cc1[C@@H](NC(C)=O)CC2	inactive	inactive	inactive	–
CC(C)Nc1cccnc1N1CCN(C(=O)c2cc3cc(NS(C)(=O)=O)ccc3[nH]2)CC1	inactive	inactive	inactive	inactive
O=C1N=C(O)CN1/N=C/c1ccc(-c2ccc([N+](=O)[O-])cc2)o1	inactive	inactive	inactive	inactive
CC1=C(C(=O)O)N2C(=O)[C@@H](NC(=O)[C@H](N)c3ccccc3)[C@H]2SC1	inactive	inactive	inactive	inactive
CCC(C)n1ncn(-c2ccc(N3CCN(c4ccc(OC[C@H]5CO[C@](Cn6cncn6)(c6ccc(Cl)cc6Cl)O5)cc4)CC3)cc2)c1=O (stereo partly drawn)	inactive	inactive	inactive	inactive
CCN1CCN(C(=O)N[C@@H](C(=O)N[C@@H]2C(=O)N3C(C(=O)O)=C(CSc4nnnn4C)CS[C@H]23)c2ccc(O)cc2)C(=O)C1=O	inactive	inactive	inactive	inactive
COc1cc2ncnc(Nc3ccc(F)c(Cl)c3)c2cc1OCCCN1CCOCC1	inactive	2220 nM (active)	1110 nM (active)	–
CCCN(CCC)S(=O)(=O)c1ccc(C(=O)O)cc1	inactive	inactive	inactive	inactive

Structure (SMILES)	Potency [1]	Potency [2]	Potency [3]	Potency [4]
O=c1[nH]cc(F)c(=O)[nH]1	inactive	inactive	–	–
CN(C)C(=O)C(CCN1CCC(O)(c2ccc(Cl)cc2)CC1)(c1ccccc1)c1ccccc1	inactive	inactive	–	–
CC(N)C12CC3CC(CC(C3)C1)C2 (stereo not drawn)	inactive	inactive	inactive	inactive
COC(=O)Nc1nc2ccc(C(=O)c3cccs3)cc2[nH]1	inactive	54.4 nM (active)	27.3 nM (active)	–
CN(C)[C@@H]1C(=O)C(C(N)=O)=C(O)[C@@]2(O)C(=O)C3=C(O)c4c(O)ccc(Cl)c4[C@@H](O)[C@H]3C[C@@H]12	inactive	inactive	inactive	inactive
CC[C@@]1(c2ccccc2)NC(=O)N(C)C1=O	inactive	inactive	inactive	inactive
CCOc1ccccc1OCCN[C@H](C)Cc1ccc(OC)c(S(N)(=O)=O)c1	inactive	inactive	inactive	inactive
Cc1onc(-c2c(Cl)cccc2Cl)c1C(=O)N[C@@H]1C(=O)N2[C@@H]1SC(C)(C)[C@@H]2C(=O)O	inactive	inactive	inactive	inactive
CO[C@@H](C(=O)N1Cc2[nH]nc(NC(=O)c3ccc(N4CCN(C)CC4)cc3)c2C1)c1ccccc1	inactive	4850 nM (active)	6850 nM (active)	inactive
COc1cc(Cc2cnc(N)nc2N)cc(OC)c1OC	inactive	inactive	inactive	inactive
Clc1ccc(C(c2ccccc2Cl)C(Cl)Cl)cc1 (stereo not drawn)	inactive	inactive	inactive	inactive
CC(=O)Oc1ccccc1C(=O)Nc1ncc([N+](=O)[O-])s1	inactive	inactive	inactive	inactive
COc1cc2nc(N3CCN(C(=O)c4ccco4)CC3)nc(N)c2cc1OC	inactive	inactive	inactive	inactive
O[C@@H](CNC[C@H](O)[C@H]1CCc2cc(F)ccc2O1)[C@@H]1CCc2cc(F)ccc2O1	inactive	inactive	inactive	inactive
CN(C)c1ccc(O)c2c1C[C@H]1C[C@H]3[C@H](N(C)C)C(=O)C(C(N)=O)=C(O)[C@@]3(O)C(=O)C1=C2O	inactive	inactive	inactive	inactive
CC(C(=O)O)c1cccc(C(=O)c2ccccc2)c1 (stereo not drawn)	inactive	inactive	inactive	inactive
O=C1NC(=O)C(c2ccccc2)(c2ccccc2)N1	inactive	inactive	inactive	inactive
CCCN(CCC)CCc1cccc2c1CC(=O)N2	inactive	inactive	inactive	inactive
COc1cc(C(C)=O)ccc1OCCCN1CCC(c2noc3cc(F)ccc23)CC1	inactive	inactive	inactive	inactive
CNC1(C)C2CCC(C2)C1(C)C (stereo not drawn)	inactive	inactive	inactive	inactive
CCOC(=O)[C@H](CCc1ccccc1)N[C@@H](C)C(=O)N1Cc2cc(OC)c(OC)cc2C[C@H]1C(=O)O	inactive	inactive	inactive	inactive
CC(=O)SC[C@@H](C)C(=O)N1CCC[C@H]1C(=O)N[C@@H](Cc1ccccc1)C(=O)O	inactive	inactive	inactive	inactive
CC(C)C1CCC(C(=O)N[C@H](Cc2ccccc2)C(=O)O)CC1 (stereo partly drawn)	inactive	inactive	inactive	inactive
OCCN1CCN(CCCN2c3ccccc3Sc3ccc(C(F)(F)F)cc32)CC1	inactive	inactive	inactive	inactive

Structure (SMILES)	Potency [1]	Potency [2]	Potency [3]	Potency [4]
CC1(C)S[C@@H]2[C@H](NC(=O)Cc3ccccc3)C(=O)N2[C@H]1C(=O)O (tested in a mixture with another compound)	inactive	inactive	inactive	inactive
Cc1nc(-c2ccc(OCC(C)C)c(C#N)c2)sc1C(=O)O	inactive	inactive	inactive	inactive
CC(C)(O)c1ccccc1CC[C@@H](SCC1(CC(=O)O)CC1)c1cccc(/C=C/c2ccc3ccc(Cl)cc3n2)c1	inactive	inactive	inactive	inactive
CC(C)C[C@H](NC(=O)[C@H](Cc1ccccc1)NC(=O)c1cnccn1)B(O)O	485 nM (active)	217 nM (active)	685 nM (active)	344 nM (active)
CC1=C(C(=O)O)N2C(=O)[C@@H](NC(=O)[C@H](N)c3ccc(O)cc3)[C@H]2SC1	inactive	inactive	inactive	inactive
NCCC(O)(P(=O)(O)O)P(=O)(O)O	inactive	inactive	inactive	inactive
CC(C)OC(=O)C(C)(C)Oc1ccc(C(=O)c2ccc(Cl)cc2)cc1	inactive	inactive	inactive	inactive
Cc1nccn1CC1CCc2c(c3ccccc3n2C)C1=O (stereo not drawn)	inactive	inactive	inactive	inactive
COC(c1ccccc1)(c1ccccc1)[C@H](Oc1nc(C)cc(C)n1)C(=O)O	inactive	inactive	inactive	inactive
Cn1cc[nH]c1=S	inactive	inactive	inactive	inactive
CN(C)CCc1c[nH]c2ccc(CS(=O)(=O)N3CCCC3)cc12	inactive	inactive	inactive	inactive
CC(C)[N+](C)(CCOC(=O)C1c2ccccc2Oc2ccccc21)C(C)C	inactive	inactive	inactive	inactive
N[C@@H](Cc1cc(I)c(Oc2cc(I)c(O)c(I)c2)c(I)c1)C(=O)O	inactive	inactive	inactive	inactive
CCCNCC(O)COc1ccccc1C(=O)CCc1ccccc1 (stereo not drawn)	inactive	inactive	inactive	inactive
NC(=O)c1cn(Cc2c(F)cccc2F)nn1	inactive	inactive	inactive	inactive
COc1ccc(-c2cc(=S)ss2)cc1	inactive	inactive	inactive	inactive
OCCOCCN1CCN(C(c2ccccc2)c2ccc(Cl)cc2)CC1 (stereo not drawn)	inactive	inactive	inactive	inactive
O=C1CCc2cc(OCCCCc3nnnn3C3CCCCC3)ccc2N1	inactive	inactive	inactive	inactive
C[C@@H](c1ncncc1F)C(O)(Cn1cncn1)c1ccc(F)cc1F (stereo partly drawn)	inactive	inactive	inactive	inactive
Cc1cccc(Nc2ccccc2C(=O)O)c1C	inactive	inactive	inactive	inactive
CN(C)/N=N/c1nc[nH]c1C(N)=O	inactive	inactive	inactive	inactive
CC(=O)OCC(CCn1cnc2cnc(N)nc21)COC(C)=O	inactive	inactive	inactive	inactive
